Reference: the supplement of paper PMC13380429

Test system: Vero E6 infected with SARS-CoV-2
Assay: inhibition of SARS-CoV-2 cytopathic effect; higher = more antiviral protection, active = above 15
Conditions: 48 h

Measured: inhibition of SARS-CoV-2 cytopathic effect

CC(C)(C)NCC(O)c1ccc(O)c(CO)c1 (stereo not given) [albuterol]
inactive: 1 nM -4.08% | 8.33 nM -2.63% | 100 nM -5.03% | 833.33 nM -4.97% | 10000 nM -3.93%

O=C(O)CCNC(=O)c1ccccc1 [betamipron]
inactive: 1 nM -2.23% | 8.33 nM -0.21% | 100 nM 0.07% | 833.33 nM -1.91% | 10000 nM -2.18%

CCn1cc(C(=O)O)c(=O)c2cc(F)c(N3CCNCC3)cc21 [norfloxacin]
inactive: 1 nM 2.7% | 8.33 nM 2.29% | 100 nM 3.02% | 833.33 nM -0.29% | 10000 nM 3.46%

Cc1c2oc3c(C)ccc(C(=O)N[C@@H]4C(=O)N[C@@H](C(C)C)C(=O)N5CCC[C@H]5C(=O)N(C)CC(=O)N(C)[C@@H](C(C)C)C(=O)O[C@@H]4C)c3nc-2c(C(=O)N[C@@H]2C(=O)N[C@@H](C(C)C)C(=O)N3CCC[C@H]3C(=O)N(C)CC(=O)N(C)[C@@H](C(C)C)C(=O)O[C@@H]2C)c(N)c1=O [actinomycin-d]
inactive: 1 nM -0.33% | 8.33 nM 1.99% | 100 nM 0.83% | 833.33 nM -8.47% | 10000 nM -14.8%

N[C@@H](CC(=O)Nc1ccc(Oc2cc(F)c(F)cc2Br)cc1)C(=O)O
inactive: 1 nM -3.45% | 8.33 nM -0.99% | 100 nM -1.17% | 833.33 nM -3.56% | 10000 nM 6.38%

O=c1[nH]c(=O)n([C@H]2C[C@H](O)[C@@H](CO)O2)cc1/C=C/Br [brivudine]
inactive: 1 nM 1.67% | 8.33 nM 0.21% | 100 nM 0.44% | 833.33 nM -0.42% | 10000 nM -0.09%

O=C(O)[C@H](Cc1ccccc1)NCc1ccc(Cl)cc1
inactive: 1 nM 0.28% | 8.33 nM -1.27% | 100 nM -0.99% | 833.33 nM 1.08% | 10000 nM 0.65%

CC1(C)O[C@H]2CC(=O)OC[C@]23[C@H]2CC[C@@]4(C)[C@H](c5ccoc5)OC(=O)[C@H]5O[C@]54[C@]2(C)C(=O)C[C@@H]13 [limonin]
inactive: 1 nM -0.51% | 8.33 nM -0.42% | 100 nM -2.25% | 833.33 nM -1.69% | 10000 nM -2.49%

O=C(O)CCC(=O)c1ccc(-c2ccccc2)cc1 [fenbufen]
inactive: 1 nM -1.6% | 8.33 nM 2.58% | 100 nM -0.25% | 833.33 nM -2.57% | 10000 nM -2.49%

COc1cccc2cc(-c3nc([C@H]4CC[C@H](C(=O)O)CC4)n4ncnc(N)c34)[nH]c12
inactive: 1 nM 0.22% | 8.33 nM 2.25% | 100 nM 4.58% | 833.33 nM -0.9% | 10000 nM -2.61%

Clc1ccc(COC(Cn2ccnc2)c2ccc(Cl)cc2Cl)cc1 (stereo not given) [econazole]
inactive: 1 nM 1.49% | 8.33 nM 1.04% | 100 nM 0.94% | 833.33 nM 3.08% | 10000 nM -1.91%

C[C@]12CCC(=O)C=C1CC[C@@H]1[C@@H]2CC[C@@]2(C)[C@H]1CC[C@]2(C)O [17-alpha-Methyltestosterone]
inactive: 1 nM 0.59% | 8.33 nM 1.3% | 100 nM -0.05% | 833.33 nM 1.19% | 10000 nM 1.92%

CCCC[C@@H](C=O)NC(=O)[C@H](CC(C)C)NC(=O)OCc1ccccc1 [calpeptin]
inactive: 1 nM -1.61% | 8.33 nM -1.53% | 100 nM -2.86% | 833.33 nM 14.7%
active: 10000 nM 66.9%

NC(=O)c1nc(Nc2ccccc2)sc1NC(=O)C1CCCCC1
inactive: 1 nM 1.69% | 8.33 nM 3.22% | 100 nM -0.11% | 833.33 nM -8.95% | 10000 nM -4.1%

C[C@]12N[C@H](Cc3ccccc31)c1ccccc12 [dizocilpine-(-)]
inactive: 1 nM 1.97% | 8.33 nM 1.82% | 100 nM 1.33% | 833.33 nM 1.1% | 10000 nM -0.44%

N[C@@H](C(=O)O)c1nn[nH]n1 (racemic) [tetrazol-5-yl-glycine-(RS)]
inactive: 1 nM -2.49% | 8.33 nM -1.1% | 100 nM 0.87% | 833.33 nM 1.56% | 10000 nM -1.13%

COC(=O)N/N=C/c1c[n+]([O-])c2ccccc2[n+]1[O-] [carbadox]
inactive: 1 nM -0.14% | 8.33 nM -0.55% | 100 nM 0.99% | 833.33 nM -11.6% | 10000 nM 0.87%

COC(=O)C1=C(C)N(C)C(C)=C(C(=O)OC)C1c1ccc(C(F)(F)F)cc1
inactive: 1 nM 1.98% | 8.33 nM -2.17% | 100 nM 0.85% | 833.33 nM 2.1% | 10000 nM 8.02%

N#Cc1ccc(COC[C@H]2O[C@@H](n3c(NCc4ccc(Cl)c(Cl)c4)nc4c(N)ncnc43)[C@H](O)[C@@H]2O)cc1
inactive: 1 nM 2.98% | 8.33 nM -0.66% | 100 nM -1.89% | 833.33 nM -0.44% | 10000 nM -3.34%

O=C(O)c1ccc2c(c1)C(=O)N(c1cccc(Oc3ccc([N+](=O)[O-])cc3)c1)C2=O
inactive: 1 nM 1.34% | 8.33 nM 0.95% | 100 nM 0.59% | 833.33 nM 1.36% | 10000 nM -0.65%

C[C@H]1O[C@@H](n2cc(F)c(=O)[nH]c2=O)[C@H](O)[C@@H]1O [doxifluridine]
inactive: 1 nM -2.13% | 8.33 nM -1.63% | 100 nM 1.63% | 833.33 nM -0.27% | 10000 nM -0.71%

COC(=O)C1=C(C)NC(C)=C(C(=O)OC2CCCN(Cc3ccccc3)C2)C1c1cccc([N+](=O)[O-])c1 (stereo not given) [benidipine]
inactive: 1 nM -0.65% | 8.33 nM -0.51% | 100 nM -1.47% | 833.33 nM -0.97% | 10000 nM -3.67%

CCCC(=O)Nc1cccc(NC(=O)c2ccccc2Br)c1
inactive: 1 nM 1.03% | 8.33 nM 1.45% | 100 nM 0.94% | 833.33 nM -1.59% | 10000 nM -0.66%

OCc1cncc(F)c1 [5-fluoro-3-pyridyl-methanol]
inactive: 1 nM -1.88% | 8.33 nM 0.14% | 100 nM -10.8% | 833.33 nM -0.19% | 10000 nM -2.94%

NS(=O)(=O)OC[C@@H]1C[C@@H](n2ccc3c(N[C@H]4CCc5ccccc54)ncnc32)C[C@@H]1O [pevonedistat]
inactive: 1 nM 1.08% | 8.33 nM 1.45% | 100 nM 2.73% | 833.33 nM -1.35% | 10000 nM -9.75%

Cc1cc(O)ccc1Cl [chlorocresol]
inactive: 1 nM -0.46% | 8.33 nM 2.29% | 100 nM 1.47% | 833.33 nM 1.63% | 10000 nM 1.88%

Cc1cc(O)c2c(c1)C(=O)c1cccc(O)c1C2=O [chrysophanic-acid]
inactive: 1 nM -0.27% | 8.33 nM 0.87% | 100 nM 0.28% | 833.33 nM -0.5% | 10000 nM 5.09%

C[C@@H]1C/C=C/C=C/C=C/C=C/[C@H](O[C@@H]2O[C@H](C)[C@@H](O)[C@H](N)[C@@H]2O)C[C@@H]2O[C@](O)(C[C@@H](O)C[C@H]3O[C@@H]3/C=C/C(=O)O1)C[C@H](O)[C@H]2C(=O)O [natamycin]
inactive: 1 nM 2.57% | 8.33 nM -0.49% | 100 nM -2.28% | 833.33 nM -6.12% | 10000 nM -4.75%

CC(C)(C)[C@]1(O)CC2OC(=O)CC23C(=O)OC2OC(=O)[C@H](O)C231 (stereo not given in full) [bilobalide]
inactive: 1 nM -0.27% | 8.33 nM 0.92% | 100 nM 0.44% | 833.33 nM -0.26% | 10000 nM -0.37%

CC(C(=O)O)c1ccc(N2Cc3ccccc3C2=O)cc1 (stereo not given) [indoprofen]
inactive: 1 nM 0.91% | 8.33 nM 0.93% | 100 nM 0.86% | 833.33 nM 1.21% | 10000 nM 0.49%

C[C@]12CC[C@@H]3c4ccc(O)cc4CC[C@H]3[C@@H]1CC[C@@H]2OC(=O)CCC1CCCC1 [estradiol-cypionate]
inactive: 1 nM -1.71% | 8.33 nM -1.36% | 100 nM -3.51% | 833.33 nM 1.21% | 10000 nM 1.69%

C[C@@H](c1ncncc1F)[C@](O)(Cn1cncn1)c1ccc(F)cc1F [voriconazole]
inactive: 1 nM 0.72% | 8.33 nM 2.08% | 100 nM -2.48% | 833.33 nM -0.46% | 10000 nM 1.37%

O=C(O)CCN(O)C(=O)CCCCCCCCC1CC1
inactive: 1 nM 2.3% | 8.33 nM -1.05% | 100 nM 1.09% | 833.33 nM 4.48% | 10000 nM 5.29%

O=C1NC(=O)/C(=C/c2ccc3nccc(-c4ccncc4)c3c2)S1
inactive: 1 nM -0.58% | 8.33 nM -1.8% | 100 nM 1.55% | 833.33 nM 2.78% | 10000 nM -1.1%

O=C(Nc1cccc(C(F)(F)F)c1)Nc1cc(S(=O)(=O)NC2CC2)ccc1-c1ccsc1
inactive: 1 nM -0.22% | 8.33 nM -0.85% | 100 nM 0.27% | 833.33 nM 0.38% | 10000 nM 0.46%

CC(C)(OCc1nn(Cc2ccccc2)c2ccccc12)C(=O)O [bindarit]
inactive: 1 nM -0.08% | 8.33 nM -0.77% | 100 nM 0.47% | 833.33 nM -2.78% | 10000 nM -0.8%

CNc1ncnc2c1ncn2[C@@H]1O[C@H](CO)[C@@H](O)[C@H]1O [N6-methyladenosine]
inactive: 1 nM 1.25% | 8.33 nM 1.97% | 100 nM -1.29% | 833.33 nM 0.63% | 10000 nM 2.03%

CC#C[C@]1(O)CC[C@H]2[C@@H]3CCC4=CC(=O)CCC4=C3[C@@H](c3ccc(N(C)C)cc3)C[C@@]21C [mifepristone]
inactive: 1 nM -1.56% | 8.33 nM 0.62% | 100 nM 3.53% | 833.33 nM -4.55% | 10000 nM 8.14%
